The whole screen tested about 5,500 compounds, of which about 2,000 (36%) were called active. About 18% were inconclusive and are not listed. No stated cut-off is given here; in the data, active means normalized growth mostly below about 0.91 (no sharp cut-off); inconclusive means no clear call, values can overlap the other calls; inactive means mostly above about 0.92. Some of the results follow.
Test: chemical genetic growth profiling, strain panel (AID 1159580);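 further: tested at 20 µM; growth read once vehicle control cultures reached saturation at 30 °C; 1 = growth at the plate median or of vehicle wells; lower values mean less growth of the strain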
Settings: S. cerevisiae deletion strains, growth OD
[1] = locus YCL061C, strain MRC1, active compounds read low
[2] = locus YJL187C, strain SWE1, active compounds read low

Measured: normalized growth

COc1ccccc1N1CCN(Cc2ccc(F)cc2)CC1
inactive: locus YAL013W, strain DEP1, active compounds read low 1.02 | locus YBR229C, strain ROT2, active compounds read low 0.993 | [1] 1 | locus YDL101C, strain DUN1, active compounds read low 0.992 | locus YDR150W, strain NUM1, active compounds read low 1.02 | locus YEL061C, strain CIN8, active compounds read low 1.01 | locus YGR078C, strain PAC10, active compounds read low 1.01 | locus YHR030C, strain SLT2, active compounds read low 1.06 | locus YHR087W, strain rtc3, active compounds read low 1.01 | [2] 1.02 | locus YJR043C, strain POL32, active compounds read low 1.01 | locus YJR075W, strain HOC1, active compounds read low 0.983 | locus YKL190W, strain CNB1, active compounds read low 1.02 | locus YLR039C, strain RIC1, active compounds read low 0.987 | locus YLR058C, strain SHM2 (second series), active compounds read low 1.02 | locus YLR085C, strain ARP6, active compounds read low 1.04 | locus YLR262C, strain YPT6, active compounds read low 1.01 | locus YML094W, strain GIM5, active compounds read low 1 | locus YMR219W, strain ESC1, active compounds read low 1.01 | locus YMR263W, strain SAP30, active compounds read low 1.01 | locus YNL128W, strain TEP1, active compounds read low 1.02 | locus YNL153C, strain GIM3, active compounds read low 0.997 | locus YNL298W, strain CLA4 (second series), active compounds read low 1.05 | locus YNL322C, strain KRE1, active compounds read low 1 | locus YNR030W, strain Alg12, active compounds read low 1.04 | locus YPL055C, strain LGE1, active compounds read low 1 | locus YPL241C, strain CIN2, active compounds read low 0.998 | locus YPR135W, strain CTF4, active compounds read low 1

O=C(O)c1ccc2c(c1)OCO2
inactive: locus YAL021C, strain ccr4, active compounds read low 1.01 | locus YAL026C, strain drs2, active compounds read low 0.983 | locus YAL030W, strain snc1, active compounds read low 1.01 | locus YBL061C, strain skt5, active compounds read low 1 | locus YBR009C, strain hhf1, active compounds read low 0.997 | locus YBR023C, strain chs3, active compounds read low 1.01 | locus YBR171W, strain sec66, active compounds read low 0.992 | locus YBR231C, strain swc5, active compounds read low 1.01 | locus YBR279W, strain paf1, active compounds read low 1.01 | locus YCL011C, strain gbp2, active compounds read low 0.979 | locus YCL016C, strain dcc1, active compounds read low 1.01 | [1] 0.984 | locus YCL069W, strain vba3, active compounds read low 0.984 | locus YCR088W, strain abp1, active compounds read low 0.984 | locus YDL005C, strain med2, active compounds read low 1.01 | locus YDL040C, strain nat1, active compounds read low 1.01 | locus YDR001C, strain nth1, active compounds read low 0.982 | locus YDR069C, strain doa4, active compounds read low 1.02 | locus YDR137W, strain rgp1, active compounds read low 1.01 | locus YDR159W, strain sac3, active compounds read low 0.98 | locus YDR195W, strain ref2 1.02 | locus YDR297W, strain sur2, active compounds read low 1.01 | locus YDR334W, strain swr1, active compounds read low 0.994 | locus YDR335W, strain msn5, active compounds read low 1.01 | locus YDR392W, strain spt3, active compounds read low 0.979 | locus YEL003W, strain gim4, active compounds read low 0.98 | locus YEL037C, strain rad23, active compounds read low 0.987 | locus YEL061C, strain CIN8 (second series), active compounds read low 0.988 | locus YER015W, strain faa2, active compounds read low 0.997 | locus YER016W, strain bim1, active compounds read low 1.01 | locus YER111C, strain swi4, active compounds read low 0.978 | locus YER155C, strain BEM2 (second series), active compounds read low 0.992 | locus YFR010W, strain ubp6, active compounds read low 0.994 | locus YGL167C, strain pmr1, active compounds read low 1.02 | locus YGL173C, strain kem1, active compounds read low 1.01 | locus YGL227W, strain vid30, active compounds read low 0.973 | locus YGL240W, strain doc1, active compounds read low 0.998 | locus YGL253W, strain hxk2, active compounds read low 1.01 | locus YHR013C, strain ard1, active compounds read low 1.05 | locus YHR027C, strain rpn1, active compounds read low 1.03 | locus YHR142W, strain chs7, active compounds read low 1 | locus YJL092W, strain hpr5, active compounds read low 0.985 | locus YJL095W, strain BCK1 (second series), active compounds read low 1.02 | locus YJL115W, strain asf1, active compounds read low 0.994 | locus YJL129C, strain trk1, active compounds read low 0.998 | locus YJL154C, strain vps35, active compounds read low 0.989 | locus YJL164C, strain tpk1, active compounds read low 1 | locus YJL166W, strain qcr8, active compounds read low 1.02 | [2] 1.02 | locus YKL160W, strain elf1, active compounds read low 1 | locus YKR026C, strain gcn3, active compounds read low 0.983 | locus YKR091W, strain srl3, active compounds read low 1.01 | locus YLL001W, strain dnm1, active compounds read low 1.01 | locus YLL026W, active compounds read low 1.01 | locus YLL041C, strain sdh2, active compounds read low 1 | locus YLR027C, strain aat2, active compounds read low 1 | locus YLR221C, strain rsa3, active compounds read low 0.999 | locus YLR258W, strain gsy2, active compounds read low 1 | locus YLR262C, strain YPT6 (second series), active compounds read low 1.01 | locus YLR320W, strain mms22, active compounds read low 1.03 | locus YLR342W, strain FKS1, active compounds read low 1.05 | locus YLR357W, strain rsc2, active compounds read low 1.09 | locus YLR370C, strain arc18, active compounds read low 1.01 | locus YLR384C, strain iki3, active compounds read low 1.01 | locus YML120C, strain ndi1, active compounds read low 1.01 | locus YMR058W, strain fet3, active compounds read low 0.997 | locus YMR125W, strain sto1, active compounds read low 1.07 | locus YMR129W, active compounds read low 1 | locus YMR205C, strain PFK2, active compounds read low 1.01 | locus YMR231W, strain pep5, active compounds read low 1.01 | locus YNL071W, strain lat1, active compounds read low 1.01 | locus YNL209W, strain ssb2, active compounds read low 1.01 | locus YNL248C, strain rpa49, active compounds read low 1.02 | locus YNL322C, strain KRE1 (second series), active compounds read low 0.991 | locus YNR049C, strain mso1, active compounds read low 1.01 | locus YOR001W, strain rrp6, active compounds read low 0.994 | locus YOR070C, strain gyp1, active compounds read low 0.999 | locus YOR080W, strain dia2, active compounds read low 1.01 | locus YOR083W, strain WHI5, active compounds read low 1 | locus YOR106W, strain vam3, active compounds read low 1 | locus YOR265W, strain rbl2, active compounds read low 1 | locus YOR270C, strain vph1, active compounds read low 1.05 | locus YOR290C, strain snf2, active compounds read low 0.967 | locus YPL051W, strain arl3, active compounds read low 1.01 | locus YPL078C, strain atp4, active compounds read low 0.995 | locus YPL106C, strain sse1, active compounds read low 1 | locus YPL240C, strain hsp82, active compounds read low 1.01

From PubChem BioAssay AID1159580 (chemical genetic matrix, 2015)
